# Source: PubChem BioAssay (EPA / NIEHS)
# Inconclusive results are not listed. The source made the active and inactive calls. How the source made its calls, unless noted: active means hit-call score of the fitted dose curve at least 0.9, where 1 is the maximum; inactive means score below 0.9.
# Tests used:
# [1] = molecular target: Nucleoli Translocation, AR (gene 367) (UniProt P10275); assay: UPITT_HCI_U2OS_AR_TIF2_Nucleoli_Antagonist: University of Pittsburgh U2OS Androgen Receptor-Transcriptional Intermediary Factor 2 (AR-TIF2) Antagonism High Content Imaging Assay for Nucleoli Translocation (AID 2283997; active means hit-call score of the fitted dose curve at least 0.9, where 1 is the maximum)
# Sequence of Nucleoli Translocation, AR (gene 367) (P10275 whole entry, looked up, the tested form may be a part): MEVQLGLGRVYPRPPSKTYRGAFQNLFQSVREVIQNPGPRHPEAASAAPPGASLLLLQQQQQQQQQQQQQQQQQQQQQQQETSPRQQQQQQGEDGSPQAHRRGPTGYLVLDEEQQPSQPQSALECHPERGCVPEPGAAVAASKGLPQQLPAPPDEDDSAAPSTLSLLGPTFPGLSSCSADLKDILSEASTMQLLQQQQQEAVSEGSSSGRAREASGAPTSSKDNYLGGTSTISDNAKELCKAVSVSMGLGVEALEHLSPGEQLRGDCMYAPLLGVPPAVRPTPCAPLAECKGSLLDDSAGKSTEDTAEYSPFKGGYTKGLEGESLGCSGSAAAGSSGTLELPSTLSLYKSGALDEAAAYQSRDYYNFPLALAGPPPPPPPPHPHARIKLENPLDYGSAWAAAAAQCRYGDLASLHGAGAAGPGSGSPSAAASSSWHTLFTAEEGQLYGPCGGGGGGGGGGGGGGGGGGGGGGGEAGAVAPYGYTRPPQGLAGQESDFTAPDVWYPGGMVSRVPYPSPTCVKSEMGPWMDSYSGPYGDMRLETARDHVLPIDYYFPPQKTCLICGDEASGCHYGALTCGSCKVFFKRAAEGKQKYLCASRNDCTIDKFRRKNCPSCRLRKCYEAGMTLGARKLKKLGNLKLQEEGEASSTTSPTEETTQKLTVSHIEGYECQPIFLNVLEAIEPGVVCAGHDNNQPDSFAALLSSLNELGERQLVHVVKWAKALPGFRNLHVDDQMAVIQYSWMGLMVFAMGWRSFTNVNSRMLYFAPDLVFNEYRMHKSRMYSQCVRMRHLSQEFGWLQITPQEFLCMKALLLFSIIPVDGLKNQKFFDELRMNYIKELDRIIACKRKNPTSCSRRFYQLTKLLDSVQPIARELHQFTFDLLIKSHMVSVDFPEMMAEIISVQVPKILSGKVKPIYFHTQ
# Summary of the method: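 Compounds are added at 20 uM final concentration in 0.2% DMSO to U2OS cells carrying AR-RFP and TIF2-GFP fusions. Nucleolar AR-RFP fluorescence is then quantified by automated imaging. Antagonism is fitted positively against DHT baseline.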
# [2] = molecular target: Nucleoli Translocation, AR (gene 367) (UniProt P10275); assay: UPITT_HCI_U2OS_AR_TIF2_Nucleoli_Agonist: University of Pittsburgh U2OS Androgen Receptor-Transcriptional Intermediary Factor 2 (AR-TIF2) Agonism High Content Imaging Assay for Nucleoli Translocation (AID 2283998; active means hit-call score of the fitted dose curve at least 0.9, where 1 is the maximum)
# Summary of the method: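 RFP-AR / GFP-TIF2 cells; cpds diluted in serum-free medium; single-point screen 20 uM final (0.2% DMSO), actives confirmed in triplicate; conc-response 0.195–50 uM final (0.5% DMSO). Readout: nucleolar red fluorescence, positive direction vs DMSO.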
# [3] = molecular target: Ratio of Nucleoli Translocation and Cytoplasm, AR (gene 367) (UniProt P10275); assay: UPITT_HCI_U2OS_AR_TIF2_Nucleoli_Cytoplasm_Ratio_Antagonist: University of Pittsburgh U2OS Androgen Receptor-Transcriptional Intermediary Factor 2 (AR-TIF2) Antagonism High Content Imaging Assay for Ratio of Nucleoli Translocation and Cytoplasm (AID 2283999; active means hit-call score of the fitted dose curve at least 0.9, where 1 is the maximum;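 further: antagonists lower the DHT-driven ratio of nucleolar to cytoplasmic red signal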)
# Sequence of Ratio of Nucleoli Translocation and Cytoplasm, AR (gene 367) (P10275 whole entry, looked up): as the sequence (P10275 whole entry, looked up, the tested form may be a part) above
# Summary of the method: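 High-content imaging of red fluorescence ratio, nucleoli versus cytoplasm, in U2OS expressing AR-RFP and TIF2-GFP, fitted relative to DHT. Compounds tested once at 20 uM final, then 0.195 to 50 uM final in serial dilution.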
# [4] = molecular target: Ratio of Nucleoli Translocation and Cytoplasm, AR (gene 367) (UniProt P10275); assay: UPITT_HCI_U2OS_AR_TIF2_Nucleoli_Cytoplasm_Ratio_Agonist: University of Pittsburgh U2OS Androgen Receptor-Transcriptional Intermediary Factor 2 (AR-TIF2) Agonism High Content Imaging Assay for Ratio of Nucleoli Translocation and Cytoplasm (AID 2284000; active means hit-call score of the fitted dose curve at least 0.9, where 1 is the maximum;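 further: hits raise the red nucleolar to cytoplasm ratio above vehicle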)
# Summary of the method: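 Human osteosarcoma U2OS line, AR-RFP plus TIF2-GFP; compounds 0.195–50 uM final, 0.5% DMSO. Readout: nucleolar/cytoplasmic RFP ratio by HCI, positive direction vs DMSO baseline.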
# [5] = CCTE_Harrill_HTTr_Viability_MCF7: CCTE's 6-hour Cell Viability Assessment for the High-Throughput Transcriptomics (HTTr) Platform, in MCF-7 cells cultured in DMEM + 10% fetal bovine serum, Harrill Lab (AID 2284010)
# Summary of the method: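 Propidium iodide exclusion, imaged by high-content analysis, gauged viability after a six-hour exposure across eight concentrations. Cells were MCF-7 grown in DMEM with 10% fetal bovine serum; fits run in both directions against DMSO.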
# [6] = CCTE_Harrill_HTTr_Apoptosis_MCF7: CCTE's 6-hour Apoptosis Assessment for the High-Throughput Transcriptomics (HTTr) Platform, in MCF-7 cells cultured in DMEM + 10% fetal bovine serum, Harrill Lab (AID 2284011)
# Summary of the method: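 Read-out: CellEvent Caspase 3/7 Green signal by high content imaging, gain-of-signal indicating apoptosis. MCF-7 cells, DMEM + 10% FBS, eight-point dilution series, 6 h exposure. Curves fitted bidirectionally relative to DMSO negative control.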
# [7] = CCTE_Harrill_HTTr_CellCount_MCF7: CCTE's Cell Proliferation Assessment for the High-Throughput Transcriptomics (HTTr) Platform, Harrill Lab (AID 2284012; active means hit-call score of the fitted dose curve at least 0.9, where 1 is the maximum;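 further: cells exposed to compound for six hours; intended direction is loss of nuclei count meaning fewer cells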)
# Summary of the method: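 Cell count from high-content imaging of Hoechst-labeled nuclei serves as viability/growth readout. Chemicals were applied to MCF-7 cells in eight concentrations for six hours, with fitting in both directions relative to DMSO.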
# [8] = tested on: DIO1 (gene 1733); assay: CCTE_GLTED_hDIO1: CCTE's human Deiodinase 1 (DIO1) Inhibition Assay, Great Lakes Toxicology and Ecology Division (GLTED) Lab (AID 2283987; active means hit-call score of the fitted dose curve at least 0.9, where 1 is the maximum;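 further: isolated human DIO1 enzyme in a cell-free setup rather than cells; enzyme activity read as free iodide liberated from substrate via Sandell-Kolthoff colorimetry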)
# Summary of the method: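 Steps: human DIO1 enzyme plus test chemical, 3 h incubation; free iodide then quantified in a second Sandell-Kolthoff step by absorbance. DMSO served as negative control and baseline.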
# [9] = CCTE_Shafer_MEA_acute_spike_number: CCTE's Neural Acute Assay for Total Number of Spikes, Shafer Lab (AID 2284008)
# Summary of the method: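 Rat cortical cultures, DIV 13/15, 37 C. 40 min baseline rec, cpd 0.03-40 uM, 40 min post-dose rec. Band-pass 300-5000 Hz, spike threshold 8x rms; % change in spike count per well, DMSO neg ctrl, loss-of-signal fit.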
# [10] = CCTE_Shafer_MEA_acute_firing_rate_mean: CCTE's Neural Acute Assay for Mean Firing Rate, Shafer Lab (AID 2284009);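 further: analyzed for loss of signal so actives lower firing rate relative to DMSO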
# Summary of the method: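 Rat cortical neuron cultures matured to DIV 13 or 15, equilibrated 20 min at 37 C, then recorded 40 min for baseline. Compound (0.03-40 uM) added and a further 40 min recorded; percent change in mean firing rate calculated per well.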
# [11] = CCTE_Shafer_MEA_acute_burst_number: CCTE's Neural Acute Assay for Single-Electrode Bursts, Shafer Lab (AID 2284013)
# Summary of the method: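 Percent change in single-electrode burst number per well, from 40-min recordings taken before and after adding compound (0.03-40 uM) to primary rat cortical neurons on MEA plates at DIV 13 or 15, 37 C.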
# [12] = CCTE_Shafer_MEA_acute_burst_duration_mean: CCTE's Neural Acute Assay for Mean Burst Duration, Shafer Lab (AID 2284014);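 further: hits are decreases in mean burst duration relative to DMSO controls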
# Summary of the method: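 Rat cortical cultures, DIV 13/15; 40 min baseline, then 40 min with compound (0.03-40 uM), 37 C. Spikes: 300-5000 Hz band-pass, 8x rms threshold. Read-out: % change in mean single-electrode burst duration, DMSO-referenced, loss direction.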
# [13] = CCTE_Shafer_MEA_acute_per_burst_spike_number_mean: CCTE's Neural Acute Assay for Average Number of Spikes Per Burst, Shafer Lab (AID 2284015);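 further: hits are decreases in mean spikes per burst versus baseline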
# Summary of the method: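 Read-out: percent change in mean spikes per burst, each well's post-exposure 40-min recording versus its own 40-min baseline. Rat cortical cultures, DIV 13 or 15, compounds 0.03-40 uM; DMSO is negative control, loss-of-signal fitting.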
# [14] = CCTE_Shafer_MEA_acute_interburst_interval_mean: CCTE's Neural Acute Assay for Mean Interburst Interval, Shafer Lab (AID 2284016);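 further: percent change of mean interburst interval versus each well's own pre-dose baseline; curves fitted for decrease in interburst interval relative to DMSO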
# Summary of the method: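 Rat cortical cultures, DIV 13/15; 20 min equilibration, 40 min baseline, compound 0.03-40 uM, 40 min re-recording, 37 C. Spikes detected at 8x rms noise (300-5000 Hz band-pass). Endpoint: % change in interburst interval, fitted in loss direction vs DMSO.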
# [15] = TOX21_TRB_BLA_Antagonist_Followup_viability: Viability Assessment in the Tox21 Thyroid Hormone Receptor beta Antagonism Beta-lactamase (BLA) Follow-Up Assay (AID 2283961; active means hit-call score of the fitted dose curve at least 0.9, where 1 is the maximum)
# Summary of the method: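 Viability read as CellTiter-Glo ATP luminescence (loss of signal = cytotoxicity) in the same plates as the TRβ-bla readout. TRβ-LBD/GAL4 UAS-bla HEK293T cells were exposed to compounds, 11 concentrations in triplicate, for 18 h at 37C/5% CO2.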
# [16] = TOX21_TR_RXR_BLA_Antagonist_Followup_viability: Viability Assessment in the Tox21 Thyroid Hormone Receptor beta Retinoid X Receptor alpha (RXRa) Antagonism Beta-lactamase (BLA) Follow-Up Assay (AID 2283979; active means hit-call score of the fitted dose curve at least 0.9, where 1 is the maximum)
# Summary of the method: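 RXRa-bla HEK293T cells (2,500/well, phenol red-free DMEM, 2% charcoal-stripped FBS) were attached 5 h, then exposed to compounds at 11 concentrations in triplicate for 16 h at 37C. Viability measured by CellTiter-Glo ATP luminescence, bidirectional fitting versus DMSO.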
smiles,measurement,setting,value
CCCCC(CC)COC(=O)/C=C\C(=O)OCC(CC)CCCC (configuration not stated),outcome,[1],inactive
same,outcome,[2],inactive
same,outcome,[3],inactive
same,outcome,[4],inactive
same,outcome,[5],inactive
same,outcome,[6],inactive
same,outcome,[7],inactive
O=Nc1ccc(Nc2ccccc2)cc1,AC50,[1],2560 nM (active)
same,outcome,[2],inactive
same,AC50,[3],2510 nM (active)
same,outcome,[4],inactive
same,outcome,[5],inactive
same,outcome,[6],inactive
CCCCCCCCCCCCCCCC(=O)OC[C@H](O)[C@H]1OC(=O)C(O)=C1O,AC50,[8],89600 nM (active)
same,outcome,[1],inactive
same,outcome,[2],inactive
same,outcome,[3],inactive
same,outcome,[4],inactive
CCC/C=C/C=O,outcome,[1],inactive
same,outcome,[2],inactive
same,outcome,[3],inactive
same,outcome,[4],inactive
CC[Si](OC(C)=O)(OC(C)=O)OC(C)=O,outcome,[9],inactive
same,outcome,[10],inactive
same,AC50,[11],429 nM (active)
same,outcome,[12],inactive
same,outcome,[13],inactive
same,outcome,[14],inactive
COc1cc(C=O)ccc1OC(=O)C(C)C,outcome,[9],inactive
same,outcome,[10],inactive
same,outcome,[5],inactive
same,outcome,[7],inactive
same,outcome,[11],inactive
same,outcome,[12],inactive
same,outcome,[13],inactive
same,outcome,[14],inactive
CC(=O)O[C@]1(C(C)=O)CC[C@H]2[C@@H]3C[C@H](C)C4=CC(=O)CC[C@]4(C)[C@H]3CC[C@@]21C,outcome,[15],inactive
same,outcome,[16],inactive
same,outcome,[5],inactive
same,outcome,[6],inactive
CC1(C)[C@H]2CC[C@]1(C)[C@H](O)C2,outcome,[5],inactive
same,outcome,[6],inactive
same,outcome,[7],inactive
Cc1ccc(C(=O)c2cc(O)c(O)c([N+](=O)[O-])c2)cc1,outcome,[5],inactive
CC(CCO)CCc1ccccc1 (configuration not stated),outcome,[5],inactive
Cc1cccc(Nc2ccccc2C(=O)O)c1C,outcome,[5],inactive
O=C(O)c1ccc([N+](=O)[O-])cc1,outcome,[5],inactive
same,outcome,[6],inactive
CCCCN,outcome,[5],inactive
COC(C)CCO (configuration not stated),outcome,[5],inactive
same,outcome,[6],inactive
CC(=O)OCCOC(C)=O,outcome,[5],inactive
same,outcome,[6],inactive
same,outcome,[7],inactive
C#C[C@]1(O)CC[C@H]2[C@@H]3CCC4=Cc5oncc5C[C@]4(C)[C@H]3CC[C@@]21C,outcome,[5],inactive
same,outcome,[6],inactive
same,outcome,[7],inactive
O=C(O)c1cn(C2CC2)c2cc(N3CCNCC3)c(F)cc2c1=O,outcome,[5],inactive
same,outcome,[6],inactive
same,outcome,[7],inactive
Clc1ccc2c(c1)C(N1CCNCC1)=Nc1ccccc1O2,outcome,[5],inactive
same,outcome,[6],inactive
same,outcome,[7],inactive
CCCCO,outcome,[5],inactive
same,outcome,[6],inactive
Cc1cccc(C)c1C,outcome,[5],inactive
same,outcome,[6],inactive
CC1(C)[C@@H]2CC[C@@]1(C)[C@H](O)C2,outcome,[5],inactive
same,outcome,[6],inactive
C[C@]12CC[C@H]3[C@@H](CCC4=CC(=O)CC[C@@]43C)[C@@H]1CC[C@@H]2C(=O)CO,outcome,[5],inactive
same,outcome,[6],inactive
CN1Cc2c(N)cccc2C(c2ccccc2)C1 (configuration not stated),outcome,[5],inactive
CNC[C@H](O)c1cccc(O)c1,outcome,[5],inactive
CCCc1c(OCCCOc2ccc(OCC(=O)O)cc2)ccc(C(C)=O)c1O,outcome,[5],inactive
same,outcome,[6],inactive
same,outcome,[7],inactive
CCCCCCCCC,outcome,[5],inactive
same,outcome,[6],inactive
same,outcome,[7],inactive
c1ccc2sc(SN(C3CCCCC3)C3CCCCC3)nc2c1,outcome,[5],inactive
same,outcome,[6],inactive
CCCCCCCCCCCCOCCO,outcome,[5],inactive
